ChEMBL document CHEMBL3988442, “University of Dundee, Small-Polar-MMV Screening Library” (2021)
Screen size: about 67,000 compounds; about 300 (0.45%) showed an effect of 50% or more. The entries come from a sample that favours strong results as a whole.

The molecules below were run against Polyketide synthase Pks13 (Mycobacterium tuberculosis (strain ATCC 25618 / H37Rv)) (UniProt I6X8D2) (assay: Mycobacterium tuberculosis Polyketide synthase 13 Thioesterase (PKS13)). Conditions: 30 µM.
Type: functional
Set-up: scale not given: in the data most compounds retested in dose-response had high values

Polyketide synthase Pks13 (Mycobacterium tuberculosis (strain ATCC 25618 / H37Rv)), sequence (I6X8D2 whole entry): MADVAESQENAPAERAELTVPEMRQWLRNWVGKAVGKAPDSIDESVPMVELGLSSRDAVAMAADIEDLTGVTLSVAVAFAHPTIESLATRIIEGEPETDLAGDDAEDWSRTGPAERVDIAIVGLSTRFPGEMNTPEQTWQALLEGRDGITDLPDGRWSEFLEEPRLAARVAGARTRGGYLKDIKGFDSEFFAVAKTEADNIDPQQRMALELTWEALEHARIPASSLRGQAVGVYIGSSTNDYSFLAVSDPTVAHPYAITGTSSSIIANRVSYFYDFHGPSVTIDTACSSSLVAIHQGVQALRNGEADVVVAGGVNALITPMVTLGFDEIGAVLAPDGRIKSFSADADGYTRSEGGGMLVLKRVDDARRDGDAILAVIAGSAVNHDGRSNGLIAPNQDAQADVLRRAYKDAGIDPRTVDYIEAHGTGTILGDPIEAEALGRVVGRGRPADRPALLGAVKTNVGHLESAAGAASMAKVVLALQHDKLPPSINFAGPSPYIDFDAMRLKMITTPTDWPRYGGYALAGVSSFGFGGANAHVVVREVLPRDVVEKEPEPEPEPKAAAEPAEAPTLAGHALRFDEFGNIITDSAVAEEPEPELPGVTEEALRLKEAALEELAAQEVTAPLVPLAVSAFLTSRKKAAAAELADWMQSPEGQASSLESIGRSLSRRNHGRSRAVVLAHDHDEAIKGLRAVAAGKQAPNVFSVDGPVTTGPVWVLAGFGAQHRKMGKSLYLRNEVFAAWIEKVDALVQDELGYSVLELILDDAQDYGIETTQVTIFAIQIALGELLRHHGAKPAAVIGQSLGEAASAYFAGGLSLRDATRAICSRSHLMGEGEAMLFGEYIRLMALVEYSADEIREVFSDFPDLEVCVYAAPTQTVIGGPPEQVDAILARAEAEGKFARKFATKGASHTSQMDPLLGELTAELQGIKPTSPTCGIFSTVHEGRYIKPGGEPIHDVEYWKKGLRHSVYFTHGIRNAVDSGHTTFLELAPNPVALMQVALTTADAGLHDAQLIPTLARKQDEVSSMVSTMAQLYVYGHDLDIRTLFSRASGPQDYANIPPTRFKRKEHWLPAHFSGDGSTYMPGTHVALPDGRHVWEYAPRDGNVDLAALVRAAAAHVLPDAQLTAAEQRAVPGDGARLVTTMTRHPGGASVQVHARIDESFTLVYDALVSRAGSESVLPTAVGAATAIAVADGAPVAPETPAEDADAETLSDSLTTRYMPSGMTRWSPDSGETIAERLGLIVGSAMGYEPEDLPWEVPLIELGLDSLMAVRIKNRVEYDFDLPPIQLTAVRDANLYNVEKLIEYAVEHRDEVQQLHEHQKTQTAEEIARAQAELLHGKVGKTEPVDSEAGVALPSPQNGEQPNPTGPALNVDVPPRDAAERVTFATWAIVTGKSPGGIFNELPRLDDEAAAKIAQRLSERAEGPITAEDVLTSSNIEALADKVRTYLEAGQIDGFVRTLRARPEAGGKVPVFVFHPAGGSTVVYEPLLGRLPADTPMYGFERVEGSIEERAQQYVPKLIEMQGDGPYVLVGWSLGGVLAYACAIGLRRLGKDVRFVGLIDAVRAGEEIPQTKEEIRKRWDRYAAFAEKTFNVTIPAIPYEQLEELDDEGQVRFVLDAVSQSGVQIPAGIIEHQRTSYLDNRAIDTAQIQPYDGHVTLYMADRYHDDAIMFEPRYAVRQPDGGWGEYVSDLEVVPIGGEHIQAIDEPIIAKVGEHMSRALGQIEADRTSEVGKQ

Row | SMILES | Percent Effect [%]
1 | O=C(Nc1nc2c(s1)CN(S(=O)(=O)C1CC1)CC2)c1ccc(Cl)s1 | 13.8
2 | CN(Cc1ccco1)C[C@H]1OC[C@@H]2CCN(Cc3cccs3)C[C@@H]21 | -7.96
3 | N#Cc1cccc(N2CCCC(CO)(CCOc3ccccc3)C2)n1 (centres undefined) | 132
4 | O=C(COCc1ccccc1Cl)N1CCN(c2ccc(Br)cn2)CC1 | 63.1
5 | Cc1ccoc1C(=O)N1CC[C@@H]2CN(C3CCOCC3)CCO[C@@H]2C1 | -13.2
6 | Cn1c(NCC(=O)N2CCCC2)c(C#N)c(=O)n(C)c1=O | 51.5
7 | COc1ccccc1N1CCC(CNCc2cccc(C#N)c2)C1 (centres undefined) | 14.1
8 | Cn1cncc1C(=O)N1C[C@@H]2CCN(c3cnccn3)C[C@@H]2C1 | -6.26
9 | COCCC(=O)N1C[C@H]2CN(Cc3cccnc3)C(=O)[C@H]2C1 | -37.5
10 | Cc1ncc(CNCCO)c2cc(C(=O)c3ccc(Br)cc3)oc12 | -1.68
11 | Cc1cccc(CN2C[C@@H]3CCCO[C@@H]3[C@H](Nc3ccccn3)C2)n1 | -13.2
12 | CCn1c(SCC(=O)N2CCOCC2)nc2cc(C)[nH]c2c1=O | 11.1
13 | Cn1cnc2c1C(COCC1CCOCC1)CN(C1CCOCC1)C2 (centres undefined) | -38
14 | O=C1C[C@H]2[C@H](CCN2C(=O)c2cc[nH]n2)N1Cc1cccnc1 | -24.8
15 | CCO[C@H]1CC[C@H]2[C@H]1OCCN2C(=O)c1nn(C)c2ccccc12 | -2.76
16 | CCN1C(=O)CC[C@@H]2[C@H]1CCN2S(=O)(=O)c1cccs1 | -25.3
17 | NC(=O)COc1ccc(CN2CC[C@@]3(O)CCCC[C@H]3C2)cc1Cl | -1.23
18 | CC(C)CCC(=O)NC(C)c1nnc2n1CCCCC2 (centres undefined) | -2.75
19 | CS(=O)(=O)NCc1cc(-c2cc(F)cc(F)c2)nc(N2CC[C@H](O)C2)n1 | 147
20 | Cc1noc(C)c1C(=O)N1CCCCC1c1cc(C)n2ccnc2n1 (centres undefined) | -1.89
21 | CCC(=O)N1CCN(C(=O)c2cn3ccsc3n2)[C@H]2CS(=O)(=O)C[C@H]21 | -15.8
22 | COCCN1C(=O)CC[C@@H]2[C@@H]1CCN2Cc1c(C)noc1C | 2.01

Row | SMILES | Percent Effect [%]
23 | Cc1noc(C)c1CN1C[C@@H]2CN(C(=O)c3cnccn3)C[C@@H]2C1 | -42.1
24 | Cc1cc(CN2CC[C@H]3C[C@H](C)O[C@@H]3C2)no1 | -27.6
25 | CN(C)C(=O)c1cc2c(nc1NCC1CC1)CCN(CC1CC1)CC2 | -12.7
26 | CCOCCN1CCN([C@@H]2c3ccccc3C3(CCNCC3)[C@H]2O)CC1 | 82.6
27 | CCc1ncc2c(n1)CN(CC1CCCCO1)CC2 (centres undefined) | 78.1
28 | Cc1ccc(C(=O)N2CCN(c3ncnc4nc(N)ccc34)CC2)o1 | 65.6
29 | O=C(NCCCO)c1cc(-c2cc[nH]n2)n2ccccc12 | 48.6
30 | CNC(=O)c1cnc(/C=C/c2cc(OC)c(OC)c(OC)c2)s1 | 17.9
31 | CC(C)(C)c1nc(CN2CCc3onc(-c4cccc(F)c4)c3C2)no1 | -16.5
32 | CO[C@@H]1CCC[C@@H](N(C)C(=O)c2cn3cc(C)ccc3n2)[C@H]1O | -3.51
33 | Cc1nn(C)cc1-c1cc(C(F)F)n2nc(CCC(=O)O)nc2n1 | 16.4
34 | Cc1cc(OCc2cccc(F)c2)ccc1NC(=O)C(C)NC(N)=O (centres undefined) | -1.33
35 | CCN(Cc1nc2c(cnn2C)c(=O)[nH]1)c1ccc(F)cc1 | -7.87
36 | CCn1ncc(-c2cc(C(F)F)n3nc(CCC(=O)O)nc3n2)c1C | 15.6
37 | Cc1ccc(Cl)cc1C(=O)N1CCC2(CC1)c1ccccc1[C@@H](N)[C@@H]2O | -27.1
38 | O=C(C1CC1)N1CCN(C(=O)C2CC(=O)N(c3ccccc3Br)C2)CC1 (centres undefined) | -26.4
39 | CC(C)c1nnc(NC(=O)CSCc2cc(=O)n3ccccc3n2)s1 | -12.4
40 | Cc1nnc(N2C[C@@H]3CCCO[C@@H]3[C@H](N(C)C)C2)s1 | 26.3
41 | O=C([C@H]1COC[C@H]2CN(C3CCOCC3)C[C@H]21)N1CCCO1 | -30.7
42 | CN(Cc1cncnc1)[C@@H]1CN(C(=O)C2CC2)[C@@H]2CCCO[C@H]12 | -10.1
43 | CC(C)C(C)N1Cc2cccc(NCC(=O)N(C)C)c2C1 (centres undefined) | -6.55
44 | O=C(NCc1ccccc1)c1nnc2ccc(N3CCOCC3)cc2n1 | 50.8

Row | SMILES | Percent Effect [%]
45 | CNC(=O)[C@H]1C[C@@H]2CCN(CCc3ccccc3)C[C@@H]2O1 | -653
46 | Cn1ccc(C(=O)N2C[C@@H]3CN(CC4CC4)CCO[C@@H]3C2)n1 | -15.9
47 | Cc1cccc(OC2CCN(c3ncc(C#N)cc3Cl)CC2)n1 | 26.2
48 | O=C1[C@@H]2CN(c3ncc(Cl)cc3F)C[C@]2(C(=O)O)CN1CC1CC1 | 5.43
49 | COc1ccc2c(c1)c(-c1nc(C)ncc1CN)cn2C | -1.61
50 | CN1CCN(C(=O)c2cnc3c(cnn3C3CCCC3)c2)CC1 | -58.3
51 | CC(C)(C)Nc1nc(-c2cccnc2)c(-c2ccnc(NCCO)n2)s1 | 121
52 | O=C(NC[C@]12COC[C@H]1CN(Cc1ccncc1)C2)c1ccno1 | -9.3
53 | Cc1ncc2c(n1)CN(Cc1nc3ccccc3o1)CC2 | -1.34
54 | CCc1nc(C2CCCN2C(=O)c2nc(C)n3ccccc23)no1 (centres undefined) | 75.3
55 | CC(NC(=O)CN(C)S(C)(=O)=O)c1nnc2n1CCCCC2 (centres undefined) | 76.2
56 | Cc1nc([C@H]2C[C@@H]3CCN(Cc4scnc4C)C[C@H]3O2)no1 | -27.4
57 | COC[C@H]1CC[C@H]2[C@H](CCN2S(=O)(=O)c2ccccc2)O1 | 4.33
58 | Cn1nccc1CCC(=O)N1CCOC(c2cnccn2)C1 (centres undefined) | 4.28
59 | CC(=O)NCC1CCN(C(=O)NCc2ccc3c(c2)OCCO3)CC1 | -0.159
60 | O=C(c1ccccc1)N1C[C@@H]2CC[C@H](C1)N(Cc1cc(F)ccc1Cl)C2 | 3.66
61 | CC(=O)N1CCC(c2cc(C(F)(F)F)nc3nccn23)CC1 | 57.5
62 | CCc1cnc(N2C[C@H]3C[C@H](C(=O)N(C)C)[C@@H](C2)O3)nc1 | -7.42
63 | O=C(CCc1ccccc1)N1C[C@@H]2CN(Cc3ccoc3)CCO[C@@H]2C1 | -7.96
64 | CCN1CCC(CNCc2c[nH]nc2C(C)(C)C)C1 (centres undefined) | -27.2
65 | CS(=O)(=O)N1CCO[C@@H]2CN(C(=O)C3CCOC3)CC[C@@H]2C1 (some centres undefined) | -9.9
66 | CN(C)c1ncnc2c1CCN(C(=O)c1cccnc1)CC2 | 61.9

Row | SMILES | Percent Effect [%]
67 | CN(Cc1ccccc1)C(=O)c1nc(S(C)(=O)=O)n2ccccc12 | -33.7
68 | Cc1nnsc1CN1C[C@H]2CC[C@@H]1CN(Cc1ccccn1)C2 | 2.49
69 | CC(NC(=O)Nc1cccnc1N1CCCC1)c1ccncc1 (centres undefined) | 0.204
70 | CCOc1ccc(-c2ccc3c(c2)OCO3)cc1C(N)=O | -15.1
71 | Cn1ccnc1CN1C[C@H](N2CCOCC2)[C@@H]2OCCC[C@@H]21 | -10.5
72 | COC[C@@H]1CC[C@H]2[C@H](CCN2S(=O)(=O)Cc2ccccc2)O1 | -27.3
73 | Cc1noc([C@]23COC[C@H]2CN(S(=O)(=O)N(C)C)C3)n1 | -30.1
74 | CC(C)(C)C(=O)N1CCC(n2nc(-c3ccco3)ccc2=O)CC1 | 125
75 | Cc1nn(C)c2c(=O)n(CC(=O)NC3CCCCC3)ccc12 | -9.58
76 | Cc1noc([C@]23COC[C@H]2CN(C(=O)COC2CCCC2)C3)n1 | -5.31
77 | COc1ccc(OC)c(C(=O)N2C[C@H]3CC[C@@H]2CN(C)C3)c1 | 2.2
78 | CC(C)(C)c1nc(CNc2ccccc2SCCC(N)=O)cs1 | 6.99
79 | CC[C@H]1CN2CC[C@H]1C[C@@H]2CNC(=O)Nc1cccc(C(F)(F)F)c1 | -29.8
80 | CCCOc1ccccc1CCCNc1ncnc2oc(C)nc12 | 18
81 | CCC(Cn1ccc2[nH]c(=O)c(C#N)cc2c1=O)OC (centres undefined) | -9.98
82 | CCn1cc(-c2cc(C(F)F)n3nc(CC(=O)O)nc3n2)cn1 | 62.5
83 | CCc1cc(C(=O)N2CCC(c3cc4ncccc4cn3)CC2)on1 | 16.1
84 | C[C@H]1C[C@H]2CN(S(=O)(=O)c3ccc(F)cc3)CC[C@@H]2O1 | -20.4
85 | Cc1nc(C)c(CNC(=O)N2CCN(c3ccc(Cl)cn3)CC2)s1 | 14.6
86 | COc1cc(/C=C/c2ncc(C(=O)O)s2)cc(Cl)c1OC | 16.6
87 | O=C(c1ccco1)N1C[C@H]2CCCN(CC3CCOCC3)[C@H]2C1 | 0.0598
88 | CN(C)c1nccc(-c2cnc(N(C)C)[nH]c2=O)n1 | 16.6

Row | SMILES | Percent Effect [%]
89 | O=C(CC1CC1)NC[C@]12COC[C@H]1CN(c1ncc(F)cn1)C2 | 8.61
90 | Cc1cc(N2CCCC2c2cncc(N(C)C)n2)ncn1 (centres undefined) | -0.232
91 | CN(C)CC(=O)N1Cc2nc(C(=O)NCc3ccncc3)oc2C1 | -7.86
92 | CC(C)CN1CCN(Cc2nc3c(s2)CCCC3)[C@H]2CS(=O)(=O)C[C@H]21 | 3.91
93 | CCOC(=O)[C@]12CCCN(Cc3nccs3)C[C@H]1CN(CC(C)C)C2 | -5.86
94 | Cc1cnn(CC2CCCN2Cc2cc(=O)n3cc(C)ccc3n2)c1 (centres undefined) | 99.9
95 | Cc1ccc(N2C[C@@H]3OCCN(CC4CC4)[C@@H]3C2)nn1 | 0.27
96 | CCS(=O)(=O)N1C[C@H]2CN(Cc3ccc(OC)cc3)C(=O)[C@H]2C1 | -7.48
97 | CCCNC(=O)CCNc1cncc(-n2nc(C)cc2C)n1 | 52
98 | O=C(O)c1c(-c2cncnc2)ncc2c1CCN(CC1CCOC1)C2 (centres undefined) | -5.14
99 | CCOc1cccc(CNc2cncc(-n3cccn3)n2)c1 | -63.1
100 | Cc1nnc([C@H]2CCN(CCCc3ccccc3)C2)o1 | 8.46
101 | CCN(CC)C(=O)c1cc(C2CCCN2C)ccn1 (centres undefined) | 88.5
102 | Cc1cc(C)c2cc(CNCc3ccccc3)c3nn(C)c(=O)n3c2c1 | -72.8
103 | COc1ccc(CN2CC[C@@H]3CN(S(C)(=O)=O)CCO[C@@H]3C2)cc1 | -17.7
104 | COc1ccccc1-n1c(C)cc(CNC(=O)NC(C)C)c1C | 0.233
105 | O=C(Cc1ccccn1)N1CCC2(CC1)[C@H](O)C[C@@H]2O | 7.55
106 | O=C(c1cnccn1)N1C[C@@H]2CC[C@H](C1)N(S(=O)(=O)c1cccnc1)C2 | 56.1
107 | CCOc1ccc(NS(=O)(=O)c2cc(C)c(C(=O)O)s2)c(C)c1 | -32.6
108 | Cc1cc(CN(C)C(=O)c2ccc(C(F)(F)F)nc2)no1 | -4.93
109 | CC(=O)c1ccc(N2CCCC(CO)(CCc3ccccc3)C2)nc1 (centres undefined) | 55.1
